Experimental data reported in ChEMBL document CHEMBL1961873, “Compounds: GSK PKIS; Assays: Nanosyn kinase panel” (2012).

Experiments:
[1] = system: Tyrosine-protein kinase ABL1 (Homo sapiens), P00519 [T315I]; settings: at 1 µM
[2] = system: Tyrosine-protein kinase ABL1 (Homo sapiens), P00519 [Y253F]; settings: at 0.1 µM
[3] = system: Tyrosine-protein kinase ABL1 (Homo sapiens), P00519 [Y253F]; settings: at 1 µM
[4] = target: Tyrosine-protein kinase ABL1 (Homo sapiens) (UniProt P00519); settings: at 0.1 µM
[5] = target: Tyrosine-protein kinase ABL1 (Homo sapiens) (UniProt P00519); settings: at 1 µM
[6] = target: ALK tyrosine kinase receptor (Homo sapiens) (UniProt Q9UM73); settings: at 0.1 µM
[7] = target: ALK tyrosine kinase receptor (Homo sapiens) (UniProt Q9UM73); settings: at 1 µM
[8] = target: Tyrosine-protein kinase ABL2 (Homo sapiens) (UniProt P42684); settings: at 0.1 µM
[9] = target: Tyrosine-protein kinase ABL2 (Homo sapiens) (UniProt P42684); settings: at 1 µM
[10] = target: Tyrosine-protein kinase receptor UFO (Homo sapiens) (UniProt P30530); settings: at 0.1 µM;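 note: values are mean percent inhibition of AXL from the GSK PKIS screen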
Sequence of Tyrosine-protein kinase receptor UFO (Homo sapiens) (P30530 whole entry): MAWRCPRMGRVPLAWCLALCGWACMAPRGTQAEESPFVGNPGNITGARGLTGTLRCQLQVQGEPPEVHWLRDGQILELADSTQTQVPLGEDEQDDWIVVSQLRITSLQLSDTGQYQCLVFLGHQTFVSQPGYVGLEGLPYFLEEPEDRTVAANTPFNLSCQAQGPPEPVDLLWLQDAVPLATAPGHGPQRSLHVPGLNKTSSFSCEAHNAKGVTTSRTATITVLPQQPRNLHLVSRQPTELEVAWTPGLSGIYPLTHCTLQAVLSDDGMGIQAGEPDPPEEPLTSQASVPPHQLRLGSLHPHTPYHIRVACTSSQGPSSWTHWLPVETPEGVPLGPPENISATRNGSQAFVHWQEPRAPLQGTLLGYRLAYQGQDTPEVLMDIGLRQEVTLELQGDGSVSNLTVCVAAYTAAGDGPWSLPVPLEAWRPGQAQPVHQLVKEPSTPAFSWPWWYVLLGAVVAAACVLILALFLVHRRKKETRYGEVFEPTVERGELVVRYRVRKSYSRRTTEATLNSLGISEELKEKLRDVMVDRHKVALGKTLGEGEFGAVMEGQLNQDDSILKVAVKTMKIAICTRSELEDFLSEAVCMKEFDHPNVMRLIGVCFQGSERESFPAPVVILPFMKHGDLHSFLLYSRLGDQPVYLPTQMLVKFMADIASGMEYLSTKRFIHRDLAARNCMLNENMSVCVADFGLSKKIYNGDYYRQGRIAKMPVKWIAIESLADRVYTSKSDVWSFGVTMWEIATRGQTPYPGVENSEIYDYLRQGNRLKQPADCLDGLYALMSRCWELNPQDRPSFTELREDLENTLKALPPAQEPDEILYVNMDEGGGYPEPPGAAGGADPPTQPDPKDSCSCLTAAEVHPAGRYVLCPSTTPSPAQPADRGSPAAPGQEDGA

Sequence of ALK tyrosine kinase receptor (Homo sapiens) (Q9UM73 19-1620 limits assumed): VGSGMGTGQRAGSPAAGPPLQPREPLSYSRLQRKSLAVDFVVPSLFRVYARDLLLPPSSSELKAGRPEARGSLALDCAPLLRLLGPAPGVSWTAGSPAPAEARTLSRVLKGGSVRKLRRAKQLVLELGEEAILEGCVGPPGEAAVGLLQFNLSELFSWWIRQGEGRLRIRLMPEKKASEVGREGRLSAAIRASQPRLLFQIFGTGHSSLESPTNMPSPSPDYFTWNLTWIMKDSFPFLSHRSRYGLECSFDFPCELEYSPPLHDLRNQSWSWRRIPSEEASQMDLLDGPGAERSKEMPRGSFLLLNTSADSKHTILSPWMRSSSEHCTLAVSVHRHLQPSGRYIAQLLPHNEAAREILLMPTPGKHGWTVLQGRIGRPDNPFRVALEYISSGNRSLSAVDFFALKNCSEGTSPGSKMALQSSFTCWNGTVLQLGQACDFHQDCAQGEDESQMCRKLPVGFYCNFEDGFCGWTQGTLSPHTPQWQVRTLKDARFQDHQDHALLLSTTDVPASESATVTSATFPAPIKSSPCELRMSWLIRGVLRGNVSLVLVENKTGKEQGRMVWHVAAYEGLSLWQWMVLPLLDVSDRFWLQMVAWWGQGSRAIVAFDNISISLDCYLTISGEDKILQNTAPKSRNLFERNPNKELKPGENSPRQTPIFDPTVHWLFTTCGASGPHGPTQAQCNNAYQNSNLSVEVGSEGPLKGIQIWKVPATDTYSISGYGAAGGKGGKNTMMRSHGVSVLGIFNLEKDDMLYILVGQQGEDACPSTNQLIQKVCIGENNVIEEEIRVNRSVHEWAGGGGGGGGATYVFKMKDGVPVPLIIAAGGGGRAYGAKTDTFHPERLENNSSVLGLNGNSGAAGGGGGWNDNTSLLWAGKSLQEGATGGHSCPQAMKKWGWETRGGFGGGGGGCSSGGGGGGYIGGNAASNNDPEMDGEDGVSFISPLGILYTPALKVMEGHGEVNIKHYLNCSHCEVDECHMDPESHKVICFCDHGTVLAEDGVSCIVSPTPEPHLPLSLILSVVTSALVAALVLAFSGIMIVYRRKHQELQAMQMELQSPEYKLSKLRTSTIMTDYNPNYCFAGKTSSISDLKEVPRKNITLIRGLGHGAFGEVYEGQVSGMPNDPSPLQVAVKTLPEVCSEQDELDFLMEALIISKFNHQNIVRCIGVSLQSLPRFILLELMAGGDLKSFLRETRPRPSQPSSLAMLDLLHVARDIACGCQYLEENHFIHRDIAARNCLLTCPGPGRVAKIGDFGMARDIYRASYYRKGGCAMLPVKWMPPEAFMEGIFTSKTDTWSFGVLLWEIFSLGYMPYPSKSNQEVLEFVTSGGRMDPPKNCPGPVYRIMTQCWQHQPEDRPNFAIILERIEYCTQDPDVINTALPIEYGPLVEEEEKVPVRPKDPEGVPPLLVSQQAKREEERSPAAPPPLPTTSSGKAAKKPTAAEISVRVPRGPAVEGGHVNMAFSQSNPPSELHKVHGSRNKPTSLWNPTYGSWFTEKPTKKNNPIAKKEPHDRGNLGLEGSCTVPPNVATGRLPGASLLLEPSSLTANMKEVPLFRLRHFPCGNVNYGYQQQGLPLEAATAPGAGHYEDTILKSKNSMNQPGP
Sequence of Tyrosine-protein kinase ABL2 (Homo sapiens) (P42684 whole entry): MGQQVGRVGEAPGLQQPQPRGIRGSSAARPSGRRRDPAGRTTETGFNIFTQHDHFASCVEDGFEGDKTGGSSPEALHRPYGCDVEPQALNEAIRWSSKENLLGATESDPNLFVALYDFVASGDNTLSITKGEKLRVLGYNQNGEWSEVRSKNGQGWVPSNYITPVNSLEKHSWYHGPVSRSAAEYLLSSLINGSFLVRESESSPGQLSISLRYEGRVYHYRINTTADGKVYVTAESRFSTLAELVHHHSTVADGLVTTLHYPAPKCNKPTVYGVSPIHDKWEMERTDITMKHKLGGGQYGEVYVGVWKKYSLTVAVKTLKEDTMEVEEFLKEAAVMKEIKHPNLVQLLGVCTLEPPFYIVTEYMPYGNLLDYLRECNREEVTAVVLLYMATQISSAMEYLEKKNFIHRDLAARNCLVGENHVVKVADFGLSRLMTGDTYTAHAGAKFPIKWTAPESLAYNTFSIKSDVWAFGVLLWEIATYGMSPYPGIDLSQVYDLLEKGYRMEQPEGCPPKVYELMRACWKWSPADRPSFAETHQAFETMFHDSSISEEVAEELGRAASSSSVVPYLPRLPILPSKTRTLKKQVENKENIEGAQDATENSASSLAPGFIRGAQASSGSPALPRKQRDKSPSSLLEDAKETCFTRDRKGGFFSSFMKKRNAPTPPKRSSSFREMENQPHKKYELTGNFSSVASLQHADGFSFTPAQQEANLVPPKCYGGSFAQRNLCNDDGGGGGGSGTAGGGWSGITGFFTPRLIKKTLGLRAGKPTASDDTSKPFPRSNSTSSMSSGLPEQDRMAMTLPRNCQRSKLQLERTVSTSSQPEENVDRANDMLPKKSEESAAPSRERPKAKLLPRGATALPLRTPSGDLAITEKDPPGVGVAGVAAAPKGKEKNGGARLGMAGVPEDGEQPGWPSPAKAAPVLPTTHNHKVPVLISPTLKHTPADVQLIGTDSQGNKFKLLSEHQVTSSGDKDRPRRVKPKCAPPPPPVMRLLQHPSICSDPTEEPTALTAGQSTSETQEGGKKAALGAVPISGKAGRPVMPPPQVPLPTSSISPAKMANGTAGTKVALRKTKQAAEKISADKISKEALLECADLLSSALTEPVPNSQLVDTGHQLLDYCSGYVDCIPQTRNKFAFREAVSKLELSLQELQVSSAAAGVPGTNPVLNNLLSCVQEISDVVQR

Structure (SMILES) | inhibition [1] | inhibition [2] | inhibition [3] | inhibition [4] | inhibition [5] | inhibition [6] | inhibition [7] | inhibition [8] | inhibition [9] | inhibition [10]
CS(=O)(=O)CCNCc1ccc(-c2ccc3ncnc(Nc4ccc(OCc5cccc(F)c5)c(C(F)(F)F)c4)c3c2)o1 | 4.21% | 4.9% | 2.89% | 2.03% | 2.75% | 1.6% | 2.6% | 4.19% | 4.05% | -5.05%
COc1ccc(-c2ccncc2)cc1C(N)=O | 2.08% | 4.84% | 2.94% | 4.11% | 5.76% | 3.85% | 6.43% | 3.92% | 4.08% | -7.91%
NC(=O)c1ccc(-c2nc(-c3ccccn3)c(-c3ccc4c(c3)OCO4)[nH]2)cc1 | 2.56% | 1.74% | 2.37% | 1.82% | 6.95% | 1.12% | 2.39% | 1.95% | 6.03% | -3.37%
COc1cc2ncn(-c3cc(OCc4ccccc4C(F)(F)F)c(C(N)=O)s3)c2cc1OC | 14% | 5.48% | 19.4% | 2.17% | 17.9% | 0.14% | 5.04% | 2.15% | 13.2% | -8.08%
COc1ccc(COc2ccc(Cc3cnc(N)nc3N)cc2OC)cc1 | -2.04% | 3.15% | 0.75% | 3.16% | 7.34% | -0.54% | 0.01% | 3.27% | 5.98% | 4.25%
CC1=C(C(=O)Nc2ccc3[nH]ncc3c2)C(c2ccc(F)cc2)NC(=O)N1 (centres undefined) | 2.66% | 1.48% | 5.27% | 3.51% | 8.74% | 0.35% | 3.89% | 2.2% | 19.7% | -2.41%
NCc1ccc(-c2nc(-c3ccc(Cl)c(O)c3)c(-c3ccncc3)[nH]2)cc1 | 24.2% | 12.6% | 54.6% | 6.87% | 53.1% | -0.45% | 2.22% | 9.17% | 55.8% | -4.39%
O=C1NC(=O)C(c2cccc(Cl)c2)=C1Nc1ccc(O)c(Cl)c1 | -0.11% | -0.8% | 2.65% | 2.51% | 7.89% | 0.73% | 4.45% | 2.29% | 8.28% | 0.38%
CCCN1CCC=C(c2ccc(Nc3nc(Nc4ccccc4C(N)=O)c4cc[nH]c4n3)c(C)c2)C1 | 12.1% | 1.82% | 7.55% | 5.84% | 16.4% | 76.2% | 82.1% | 10% | 13% | 8.88%
Nc1nc(-c2ccccn2)c(-c2ccc3ncccc3n2)s1 | 3.65% | 3.71% | 3.66% | 5.61% | 12.5% | 1.41% | 4.86% | 3.71% | 8.87% | -2.51%
Nc1ncnc2occ(-c3ccc(NC(=O)Nc4cc(C(F)(F)F)cc(C(F)(F)F)c4)cc3)c12 | 83.3% | 9.88% | 42.3% | 3.94% | 43.5% | 2.49% | 10.8% | 6.22% | 48.9% | -0.91%
CS(=O)(=O)Nc1ccc(N/C=C2\C(=O)Nc3ccccc32)cc1 | 18.3% | -0.43% | 12% | -0.3% | 11% | -2.22% | 5.88% | 0.2% | 8.69% | 2.95%
CCn1c(-c2nonc2N)nc2c(N3CCCC3)nccc21 | 0.72% | -1.15% | 2.07% | -1.74% | 0.66% | -1.38% | -2.28% | 0.18% | 7.36% | 0.14%
CCc1cccc(NC(=O)Nc2ccc(Oc3ccc4nc(NC(=O)OC)[nH]c4c3)cc2)c1 | 51.3% | 18.3% | 26.6% | 7.41% | 23.8% | 1.34% | 3.68% | 14.8% | 44.8% | 9.63%
CCn1c(-c2nonc2N)nc2cnc(Oc3cccc(NC(=O)c4ccc(OCCN5CCOCC5)cc4)c3)cc21 | 4.26% | 5.27% | 4.41% | 3.37% | 11.1% | 1.15% | 3.72% | 4.56% | 7.99% | -6.28%
Fc1cccc(COc2ccc(Nc3ncnc4cc(-c5ccc[nH]5)sc34)cc2Cl)c1 | 5.41% | 3.92% | 8.02% | 0.53% | 10.7% | -2.31% | 2.96% | 3.02% | 9.41% | -2.49%
COc1ccccc1Nc1ncc(-c2ccccc2)o1 | 5.84% | 4.71% | 13.7% | 8.63% | 14.1% | 4.54% | 9.47% | 7.08% | 11.2% | -6.45%

Structure (SMILES) | inhibition [1] | inhibition [2] | inhibition [3] | inhibition [4] | inhibition [5] | inhibition [6] | inhibition [7] | inhibition [8] | inhibition [9] | inhibition [10]
COc1cc(C)c(NC(=O)CN(C)C)cc1Nc1nc(Nc2cccc(F)c2C(N)=O)c2cc[nH]c2n1 | 0.49% | 3.3% | -0.09% | 1.95% | 4.55% | 97.8% | 88.9% | 1.11% | -0.02% | 17.6%
Cn1cc(C=C2C(=O)Nc3cccnc32)c2ccccc21 | 43.9% | 10.6% | 48.7% | 7.81% | 44.7% | 5.12% | 9.81% | 3.71% | 20.9% | -2.84%
O=C1Nc2ccc(C(=O)c3ccco3)cc2C1=Cc1cc(Cl)c(O)c(Cl)c1 | 8.5% | 5.68% | 17.9% | 4.71% | 21.5% | 3.92% | 20.8% | 5.9% | 15.3% | -4.61%
CCn1c(-c2nonc2N)nc2c(C#CC(C)(C)O)nc(OC[C@@H](N)c3ccccc3)cc21 | 3.35% | 0.12% | 2.98% | 7.72% | 10.1% | -0.2% | 10.2% | 5.61% | 1.83% | 2.41%
CS(=O)(=O)CCNCc1ccc(-c2ccc3ncnc(Nc4ccc(OCc5ccccc5)c(Cl)c4)c3c2)o1 | 2.14% | 0.5% | 1.92% | 0.58% | 3.7% | 1.08% | 4.89% | 0.92% | 5.67% | 0.79%
COc1cc2ncn(-c3cc(OCc4ccccc4Cl)c(C(N)=O)s3)c2cc1OC | 27.1% | 4.62% | 32.7% | 3.59% | 32.2% | 1.53% | 5.8% | 1.8% | 21.1% | 0.24%
CS(=O)(=O)CCN(CC#N)Cc1ccc(-c2ccc3ncnc(Nc4ccc(OCc5cccc(F)c5)c(Cl)c4)c3c2)o1 | -0.34% | 2.36% | 1.9% | -2.3% | -2.95% | -2.83% | -0.48% | -2.62% | -1.72% | -6.1%
CN(C)c1cc2c(Nc3ccc4nc(Cc5ccccc5)[nH]c4c3)ncnc2cn1 | 4.5% | 4.02% | 6.17% | 5.47% | 9.51% | 4.99% | 4.24% | 4.28% | 7.06% | -8.08%
Nc1ncnc2occ(-c3ccc(NC(=O)Nc4cccc(C(F)(F)F)c4)cc3)c12 | 89.2% | 12.3% | 48.2% | 16.1% | 55.8% | 6.2% | 21.8% | 33.6% | 64.7% | –
O=C(Nc1n[nH]c2nc(-c3ccco3)c(Br)cc12)C1CC1 | 26.6% | 3% | 11.5% | 5.46% | 24.1% | 1.26% | 4.4% | 3.57% | 18.4% | -6.59%
Cc1ccc(C(=O)NC2CCCCC2)cc1-c1ccc(C(=O)NCC2CC2)cc1 | -0.78% | 1.39% | 2.22% | 4.64% | 6.52% | 2.91% | 4.07% | 4.04% | 8.56% | 0.41%
CCn1c(-c2nonc2N)nc2cncc(C(=O)N3CCNCC3)c21 | 1.77% | 2.95% | 5.17% | 3.16% | 3.28% | 3.59% | 5.18% | 1.81% | 4.42% | -7.98%
COc1ccc(-c2coc3ncnc(N)c23)cc1 | 2.72% | 4.98% | 10.8% | 3.7% | 12% | 4.4% | 3.97% | 3.42% | 8.31% | -5.99%
COc1cc2c(cc1Nc1nc(N3CCc4ccccc43)c3cc[nH]c3n1)N(C(=O)CN(C)C)CC2 | -1.44% | 1.21% | 3.71% | 2.76% | 7.27% | 90% | 85.3% | 2.02% | 5.11% | 3.85%
NC(=O)c1cccc(Nc2nccc(Nc3cccc4[nH]ncc34)n2)c1 | 25.4% | 84.1% | 98.5% | 70.2% | 84.9% | -0.3% | 15.4% | 69.1% | 88.6% | 4.05%
NS(=O)(=O)c1cccc(-c2ccc3c(NC(=O)C4CC4)n[nH]c3c2)c1 | 25.3% | 2.68% | 27% | -0.29% | 20.5% | -1.84% | -1.06% | -1.16% | 1.08% | 1.32%
c1cnn2ncc(-c3ccnc(Nc4ccc5c(c4)OCCO5)n3)c2c1 | 35.9% | 9.16% | 36% | 7.67% | 38.7% | 3.96% | 31.7% | 7.27% | 43.9% | -2.3%
